Screening data from PubChem BioAssay.
MITF primary = human MITF inhibition, primary screen. O75030. AlphaScreen MITF homodimerization, bead proximity signal. inhibition, % at 2.6 µM. hit rate 0.91% among 650,000. AID 1259374; in the data active = inhibition above about 50%
FBW7 activator = activators of human E3 ligase FBW7 | Q969H0 | AlphaScreen FBW7–phospho-cyclin E peptide binding, activator screen | normalized activity (activation), % at 26.1 µM | hit rate 0.13% among 650,000 | AID 1259310; in the data active = normalized activity above about 1.9%;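 also: purified mutant Fbw7 with reduced substrate affinity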
Target sequence (Q969H0 whole entry, looked up): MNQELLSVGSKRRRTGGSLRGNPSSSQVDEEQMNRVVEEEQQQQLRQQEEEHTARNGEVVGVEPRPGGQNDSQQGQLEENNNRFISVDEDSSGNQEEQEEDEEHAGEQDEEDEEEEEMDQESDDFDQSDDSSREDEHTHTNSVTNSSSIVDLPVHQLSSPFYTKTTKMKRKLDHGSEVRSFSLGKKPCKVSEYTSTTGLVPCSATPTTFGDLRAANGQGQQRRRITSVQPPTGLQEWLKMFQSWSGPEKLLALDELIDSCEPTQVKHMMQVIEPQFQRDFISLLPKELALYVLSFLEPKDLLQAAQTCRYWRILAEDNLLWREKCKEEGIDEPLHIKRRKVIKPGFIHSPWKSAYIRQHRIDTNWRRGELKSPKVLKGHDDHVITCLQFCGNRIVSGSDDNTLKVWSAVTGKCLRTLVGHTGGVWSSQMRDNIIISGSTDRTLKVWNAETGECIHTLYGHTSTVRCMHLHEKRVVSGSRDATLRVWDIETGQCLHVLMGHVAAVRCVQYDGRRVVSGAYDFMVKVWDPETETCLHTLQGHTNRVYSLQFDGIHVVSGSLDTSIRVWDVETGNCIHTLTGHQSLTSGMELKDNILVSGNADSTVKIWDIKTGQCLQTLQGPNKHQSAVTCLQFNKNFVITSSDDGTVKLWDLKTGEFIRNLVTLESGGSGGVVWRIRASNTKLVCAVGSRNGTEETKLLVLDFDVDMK
GPR151 activ = activates the human receptor GPR151. hit rate 1% among 650,000. PathHunter beta-arrestin GPR151 cells, luminescence. activation, % at 11.2 µM. Q8TDV0; in the data active = activation above about 4.9%
TEAD-YAP block = TEAD-YAP interaction inhibition | HEK-TIYL cells, TEAD-Gal4/YAP UAS-luciferase luminescence | inhibition, % at 9.12 µM | hit rate 1.4% among 640,000 | AID 1259422; in the data active = inhibition above about 32%
Large screens that a line does not name were inactive. Only some compounds are listed: those with a hit (about 3.5% of all), similar ones and a draw of the others.

CCN(CC)c1nc(NCc2nc3ccccc3[nH]2)nc(N2CCN(c3ccccn3)CC2)n1	TEAD-YAP block 34
Cc1ccc(Cc2c(C)nc3c(C(=O)NCc4cccnc4)cnn3c2C)cc1	TEAD-YAP block 49
COCCNCCOc1ccc(C)cc1Cl	none
COc1cc(NC(C)=O)ccc1NC(=O)c1ccccc1	none
CCc1nc2nc(C)cc(N3CCN(c4ccccc4OC)CC3)n2n1	TEAD-YAP block 34
COc1ccc(/C(N)=N/OC(=O)c2ccc3ccccc3c2)cc1	none
CCn1ccnc1CN(C)C(=O)c1ccc(OC2CCN(Cc3ccccn3)CC2)cc1	none
COc1ccc2c(Cn3cnc4cc([N+](=O)[O-])ccc4c3=O)cc(=O)oc2c1	TEAD-YAP block 64
O=C(CN1CCN(C2c3ccccc3-c3ccccc32)CC1)NCc1ccccc1	none
CCCN(CCC)S(=O)(=O)c1ccc(NC(=O)C(=O)OCC)cc1	none
COCc1nc2ccccc2n1CCc1noc(-c2ccc(OC)cc2)n1	none
C/C(=N\N=C1/NC(=O)C(CC(=O)O)S1)c1ccc2ccccc2c1O (configuration not stated)	MITF primary 83
COc1cccc(C(=O)/C=C/Nc2ccccc2OC)c1	TEAD-YAP block 64
CCC1=NN2C(=N)/C(=C/c3cc(Br)c(OCCOc4ccc(C)cc4)c(OC)c3)C(=O)N=C2S1	MITF primary 61
CC(=O)Nc1c2c(nn1C(C)(C)C)CSC2	none
Cc1cc2nc(N3CCCN(Cc4ccsc4)CC3)nc(C)c2cc1C	none
O=S(=O)(Cc1cccc(Cl)c1)NCC(c1ccco1)N1CCc2ccccc2C1 (configuration not stated)	none
COc1ccc(/C=C2/SC(=S)N(CCC(=O)O)C2=O)cc1	TEAD-YAP block 58
CCCC(CCn1c(C)[n+](CC)c2ccc(C#N)cc21)S(=O)(=O)O (configuration not stated)	FBW7 activator 1.9
CC(=O)c1ccc(Sc2nnnn2-c2ccccc2)c([N+](=O)[O-])c1	TEAD-YAP block 33.2
CCOc1ccc(NC(=O)CN2C(=O)C(C)SC(C)C2=O)cc1 (configuration not stated)	none
CC(C)NC(=O)CSc1nc(-c2ccco2)cc(C(F)(F)F)n1	none
CCCc1nn(CC(=O)N2CCC(C)CC2)c(=O)c2cc3ccsc3n12	none
CCOc1ccc(NC(=O)c2cccc3ccccc23)c([N+](=O)[O-])c1	TEAD-YAP block 42.7
C=CCc1cccc(/C=N/NC(=O)c2ccc(OC)cc2)c1O	TEAD-YAP block 50.1
CC1=C(C(=O)O)N2C(=O)[C@@H](NC(=O)[C@H](N)c3ccccc3)[C@H]2SC1	none
CC(C)C[C@H]1NC(=O)[C@H]2CN(CCCc3ccccc3)CCN2C1=O	none
C=CCSc1[nH]c(=O)c(C(=O)O)cc1C#N	none
O=c1oc2ccccc2c(O)c1C=Nc1ccc(F)cc1	none
COc1cc(OC)cc(-c2cc3nc(C)c(CCC(=O)O)c(C)n3n2)c1	TEAD-YAP block 56
CCCCN(Cc1ccco1)C(=O)CCc1c(C)nc2c3c(C)cc(C)nc3nn2c1C	none
Cc1cccc(OCC(=O)Nc2ccc(C(C)C)cc2)c1	none
Cc1ccc(CN2CCN(C(=O)c3ccccc3F)CC2)cc1	none
CC(C)COc1ccc(C(=O)NCCCCCC(=O)O)cc1	TEAD-YAP block 46.6
COc1ccc(CCNc2cc(Nc3nc4ccccc4n3C)ncn2)cc1	none
O=CNc1ccccc1OCc1ccccc1	none
CCc1ccc(N2C(=O)C(Cl)=C(Nc3ccccc3O)C2=O)cc1	none
Cc1cc(C(=O)CCl)c(C)n1Cc1cccs1	none
COc1cc(NS(=O)(=O)c2ccc(Cl)cc2)c(OC)cc1Br	TEAD-YAP block 34
CNC(=O)Cn1nc(C(=O)O)c2ccccc2c1=O	none
Cc1cc(NC(=O)c2ccc3c(c2)OCO3)no1	none
Cc1ccccc1/C=N/Nc1ccc(S(N)(=O)=O)cc1[N+](=O)[O-]	FBW7 activator 2.0
O=C(N[C@H]1C[C@H]2C(=O)N[C@@H](COCc3ccccc3)C(=O)N2C1)c1ccc2ccccc2c1	none
CCOC(=O)N1CC=C2C(C#N)=C(N)C(C#N)(C#N)C(c3cc(OC)ccc3OC)C2C1 (configuration not stated)	none
COc1ccc2c(c1)CC(C(=O)Nc1ccc(-c3cn[nH]c3)cc1OCCC(C)C)CO2 (configuration not stated)	none
O=C(Nc1ccc(-c2nc3ccccc3o2)cc1)C1CCN(C(=O)C2CCCC2)CC1	MITF primary 52
Cc1cc(C)c(NS(=O)(=O)c2ccc3[nH]c(=O)oc3c2)c(C)c1	FBW7 activator 6.3
Cc1ccc(COc2ccccc2/C=C2/C(=O)ON=C2c2ccccc2)cc1	MITF primary 54
c1cc(-n2cnc3c(Nc4ccc(N5CCOCC5)cc4)nc(NCCN4CCOCC4)nc32)cs1	TEAD-YAP block 45
Cc1cccc(-n2ncc3c(Nc4cccc5ccccc45)ncnc32)c1	TEAD-YAP block 32.5
CC(=O)Nc1ccnn1C1CCN(Cc2cnc(-c3ccccc3C)nc2)CC1	TEAD-YAP block 40.9
NCCOc1cc(-c2cn[nH]c2)ccc1NC(=O)C1COc2ccccc2C1 (configuration not stated)	TEAD-YAP block 41
CC(C)N(C)Cc1nnnn1CC(=O)NCC(c1ccccc1)c1ccccc1	none
Cc1cccc(C(=O)Nc2sc3c(c2C(=O)O)CCCC3)c1	TEAD-YAP block 69.9
COc1cccc(-n2nc(C(=O)NCCc3ccc(OC)c(OC)c3)c3ccccc3c2=O)c1	TEAD-YAP block 36
COc1ccc(NC2=NC3CS(=O)(=O)CC3S2)cc1Cl (configuration not stated)	none
Cc1cc([N+](=O)[O-])nn1CC(=O)NCc1ccc(F)cc1C(F)(F)F	TEAD-YAP block 44.3
N#Cc1cc2c(cc1NC(=O)c1cc([N+](=O)[O-])ccc1N1CCOCC1)OCO2	TEAD-YAP block 36.0
O=C1C=C(Nc2ccc(Cl)cc2Cl)CC(c2ccco2)C1 (configuration not stated)	TEAD-YAP block 39
Cc1cccc(N2CCN(c3ncnc4c3cnn4-c3ccccc3)CC2C)c1 (configuration not stated)	TEAD-YAP block 43
CCNc1cc(C)nc(Nc2ccc(NC(=O)c3cc(OC)c(OC)c(OC)c3)cc2)n1	TEAD-YAP block 77
CN(C)c1ccc(/C=C2\Oc3c(ccc(O)c3O)C2=O)cc1	MITF primary 55
CCN(CC)S(=O)(=O)c1ccc(-c2csc(=Nc3ccc(F)cc3)n2CCO)cc1	TEAD-YAP block 46
COc1ccc(S(=O)(=O)Nc2ccc(OC)cc2OC)cc1	TEAD-YAP block 61
CC/C(=N\NC(N)=O)c1ccc(O)c(OC)c1	none
CCOC(=O)c1ccc(-n2sc3c(c2=S)-c2cc(C)ccc2NC3(C)C)cc1	MITF primary 75.8
COc1ccc(C(=O)/C(=C\c2ccc(OC)c(OC)c2)c2nc3ccccc3o2)cc1	TEAD-YAP block 42.9
O=C1CCCC2=C1C(c1cn[nH]c1-c1ccc(F)cc1)C1=C(CCCC1=O)O2	TEAD-YAP block 49
CCCS(=O)(=O)N1CCN(Cc2ccc(SC)cc2)CC1	none
COc1cc(Nc2nc(NCCc3ccc(O)cc3)c3ncn(-c4ccsc4)c3n2)cc(OC)c1OC	TEAD-YAP block 36.0
O=C(Cc1ccc(F)cc1)NCCc1ccc(F)cc1	none
CCC(=O)Nc1ccc(-c2nc3ccccc3s2)cc1	TEAD-YAP block 84
